Source: PubChem BioAssay (several laboratories)
CYP2C9 activ: increases human cytochrome P450 2C9 activity. P11712. recombinant CYP2C9, luciferin-H conversion, luminescence; stronger effect = higher value; factor 1 = untreated enzyme, 0 = blocked. activation factor at 5 µM. 96,000 tested, 1.4% active. AID 1024;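 active = activation factor of 2 or more for CYP2C9 at a 5 µM dose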
Target sequence (P11712 whole entry, looked up): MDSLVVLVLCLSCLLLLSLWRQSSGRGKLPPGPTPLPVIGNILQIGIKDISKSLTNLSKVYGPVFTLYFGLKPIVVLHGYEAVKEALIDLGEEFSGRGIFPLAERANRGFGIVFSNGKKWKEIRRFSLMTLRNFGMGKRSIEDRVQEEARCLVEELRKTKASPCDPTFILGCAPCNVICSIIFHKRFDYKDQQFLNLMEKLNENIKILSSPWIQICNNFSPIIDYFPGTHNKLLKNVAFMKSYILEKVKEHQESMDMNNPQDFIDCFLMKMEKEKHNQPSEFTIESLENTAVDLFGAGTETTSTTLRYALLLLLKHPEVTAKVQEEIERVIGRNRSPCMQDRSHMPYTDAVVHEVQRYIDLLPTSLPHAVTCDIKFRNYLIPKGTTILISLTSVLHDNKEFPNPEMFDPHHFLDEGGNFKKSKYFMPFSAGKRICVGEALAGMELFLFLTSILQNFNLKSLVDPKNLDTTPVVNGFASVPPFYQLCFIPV
CYP2C19 inhib: blocks human cytochrome P450 2C19; CYP2C19 Supersomes, luciferin-H EGE luminescence, 30 min; inhibition, % at 5 µM; 96,000 tested, 21% active; AID 778;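 active = CYP2C19 inhibition above a set limit at 5 µM in the primary screen, cut at about 50% in these data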
PostGolgi ctrl: yeast control strain growth, post-Golgi counter-screen; efflux-deficient yeast background strain, growth absorbance A615, 16 h; inhibition, % at 10 µM; 98,000 tested, 5% active; AID 738
CYP2C19 act: activators of human cytochrome P450 2C19; recombinant CYP2C19, luciferin-H EGE luminescence; stronger effect = higher value; 0 = fully inhibited enzyme, 1 = untreated enzyme; P33261; activation factor at 5 µM; AID 1025; 96,000 tested, under 10 active;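 active = activation factor of at least 2 at 5 µM in the primary screen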
PostGolgi yeast: growth inhibition of a yeast mutant, post-Golgi transport screen. inhibition, % at 10 µM. post-Golgi transport phenotypic cell assay. 98,000 tested, 0.9% active;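 also: yeast cells grown in 1536-well plates; yeast grown about 18 h at 30C before absorbance read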
CYP2C9 inhib: blocks human cytochrome P450 2C9. P11712. CYP2C9 Supersomes, luciferin-H conversion, luminescence. inhibition, % at 5 µM. 96,000 tested, 20% active. AID 777;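 active = blocking of liver enzyme CYP2C9 beyond about 50% at 5 µM, limit read from the data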
Hits are given with their value; . = inactive; / = no result shown. A selection: hits, their analogues and other compounds. The true share with any hit is near 32%. Rule as the data show it, unless noted: active = inhibition above about 30%; inactive = the rest.

SMILES	CYP2C9 activ	CYP2C19 inhib	PostGolgi ctrl	CYP2C19 act	PostGolgi yeast	CYP2C9 inhib
CC(NC(=O)c1cc2sccc2n1C)c1ccc2c(c1)OCCO2 (configuration not stated)	.	.	.	.	.	82
C=CCn1c(Cc2ccc(OC)cc2)nnc1SCc1nc2ccccc2c(=O)[nH]1	.	.	.	.	.	.
Cc1ccc(C)c(N2CCN(S(=O)(=O)c3ccc4c(c3)CCC(=O)N4)CC2)c1	.	.	.	.	.	78
CC(C)[C@H](NC(=O)NCCc1ccc(F)cc1)C(=O)O	.	.	.	.	.	.
COCCCNC(=O)CCn1c(=O)c2ccccc2n(CC(=O)Nc2ccc(C)cc2C)c1=O	.	78	.	.	.	67
Clc1cccc(Cl)c1Cn1cc(Br)cn1	.	.	.	.	.	.
Cc1nnc(NC(=O)CSc2nc(C(C)C)nc3sc(C)c(C)c23)s1	.	.	.	.	.	.
Cc1ccccc1-n1c(SCC(=O)c2cc(C)n(C)c2C)nnc1-c1ccncc1	.	99	.	.	.	92
Cc1cc(/C=N\O)c(C)n1-c1ccncc1	.	.	.	.	.	.
CCC(=O)NC1(C(F)(F)F)C(=O)Nc2c1c(=O)n(C)c(=O)n2C (configuration not stated)	.	72	.	.	.	58
O=C(c1ccccc1F)N(Cc1ccc(F)cc1)C1CCS(=O)(=O)C1 (configuration not stated)	.	83	.	.	.	.
O=C(Nc1ccccc1N1CCOCC1)c1ccc2c(c1)C(=O)N(Cc1ccncc1)C2=O	.	79	.	.	.	84
CCOCCc1nnc(NC(=O)C(CC)c2ccccc2)s1 (configuration not stated)	.	56.0	.	.	.	86.7
COc1ccc(OC)c(NC(=O)c2ccc(CN(c3cc(Cl)ccc3C)S(=O)(=O)c3ccccc3)cc2)c1	.	.	.	.	.	.
CCOC(=O)c1c(NC(=O)C(C)NCc2ccco2)sc2c1CCC(C)C2 (configuration not stated)	.	.	.	.	.	.
O=C(CN1CCN(c2ccccc2)CC1)Nc1ccc(Oc2ccccc2)cc1	.	.	42	.	.	.
NC(=O)c1ccccc1N/C=C/C(=O)c1ccco1	.	60	.	.	.	.
COc1ccc(C)cc1-n1nnnc1SCc1cn2ccsc2n1	.	87	.	.	.	.
Cc1ccc(N2C(=O)NC3(CCCCC3)C2=O)cc1	.	.	.	.	.	.
Cc1cc(C)n2c(SCc3cccs3)nnc2n1	.	.	37	.	.	.
O=C1NC2(CCCCC2)N=C1c1ccc(Br)cc1	.	57	.	.	.	.
COC(=O)c1cc(S(=O)(=O)N2CCC(C)CC2)ccc1F	.	88	.	.	.	.
CC(=O)Nc1ccc2[nH]c(C)cc(=O)c2c1	.	.	.	.	.	.
COc1ccccc1C(CC(=O)Nc1nccs1)c1ccco1 (configuration not stated)	.	64	.	.	.	55
CC1(C)CC(=O)C2=C(C1)Nc1cc3c(cc1C2c1ccc2c(c1)OCO2)OCO3 (configuration not stated)	.	.	.	.	.	76
SMILES	CYP2C9 activ	CYP2C19 inhib	PostGolgi ctrl	CYP2C19 act	PostGolgi yeast	CYP2C9 inhib
O=C1NC(c2ccccc2)(C(F)(F)F)SC2=CCCCCN12 (configuration not stated)	/	/	.	/	.	/
O=C(NCCN1CCOCC1)c1cc2cc(Br)ccc2oc1=O	.	.	.	.	.	.
S=C(NN=C1C2CC3CC(C2)CC1C3)Nc1ccccc1	.	.	.	.	.	.
C=C(C)CSc1nnc(-c2ccccc2)n1N	.	.	.	.	.	.
CC(C)CN(CC(C)C)S(=O)(=O)N1CCC(C(=O)NCCN2CCOCC2)CC1	.	.	.	.	.	.
CC1CCN(c2c(NCc3ccc(C(=O)NCc4cccnc4)cc3)c(=O)c2=O)CC1	.	.	.	.	.	.
COc1ccccc1CN1CCN(S(=O)(=O)c2ccccc2)CC1	.	62.2	.	.	.	63.2
Cc1cc(C(=O)OCC(=O)Nc2ccc(F)cc2F)c(C)o1	.	56.2	.	.	.	.
COC(=O)C1=CN(CCCN2CCCC2=O)C=C(C(=O)OC)C1c1ccccc1C(F)(F)F	.	.	.	.	36	.
COC1Cc2ccccc2N(C(=O)N2CCN(CCO)CC2)c2ccccc21 (configuration not stated)	.	.	.	.	.	.
O=C(Nc1ccc(Cn2nnc3ccccc32)cc1)c1ccco1	.	.	.	.	.	.
CC(=O)Nc1ccc2[nH]c3ccccc3c2c1	.	73	.	.	.	.
CCCn1c(SCC(=O)Nc2ccc3c(c2)OCCO3)nnc1-c1ccco1	.	73	.	.	.	92
Cc1[nH]c(=O)[nH]c(=O)c1S(=O)(=O)N(C)Cc1ccccc1	.	.	.	.	.	.
CCOc1ccc(NC(=O)CSc2nc(C)c3c(c2C#N)CCCC3)cc1	.	.	.	.	.	.
CN1c2ccccc2C(O)=C(C(=S)Nc2ccccc2)S1(=O)=O	.	.	.	.	.	82
O=S(=O)(c1ccc(Cl)c(F)c1)N1CCC(c2nc(-c3ccncc3)no2)CC1	.	.	.	.	.	.
COc1ccc(C(=O)COc2ccccc2N2C(=O)C3C4C=CC(C4)C3C2=O)cc1 (configuration not stated)	.	.	.	.	.	.
O=C(N1CCOCC1)N1CCN(c2ccccn2)CC1	.	.	.	.	.	.
CCc1nnc(SCC(=O)Nc2ccc3c(c2)OCO3)o1	.	72	.	.	.	.
Cc1cnc(NC(=O)CCCSc2nc3ccccc3s2)s1	.	.	.	.	.	.
CSc1ccc(CNc2ccc(C)cc2)cc1	.	86.6	.	.	.	.
c1ccc(N2CCN(c3nc4ccccc4n4cnnc34)CC2)cc1	.	65.3	.	.	.	.
CCN(CC#CCC1(O)c2ccccc2-c2ccccc21)C(C)C	.	.	.	.	.	.
CC(C)(C)NC(=O)C(c1ccccn1)N(C(=O)c1ccc2c(c1)OCCO2)C1CCCC1 (configuration not stated)	.	.	31	.	.	.
SMILES	CYP2C9 activ	CYP2C19 inhib	PostGolgi ctrl	CYP2C19 act	PostGolgi yeast	CYP2C9 inhib
O=C1c2ccccc2C(=O)N1CSc1ncccn1	.	61	.	.	.	.
Cc1cccc(NC(=S)N2N=CCC2c2ccccc2)c1 (configuration not stated)	.	.	.	.	.	.
Cc1c(C(=O)Nc2ccc(Cl)cc2)c2ccccn2c1C(=O)c1ccc([N+](=O)[O-])cc1	.	.	.	.	.	80.6
CCCCC(=O)Nc1ccc(N2CCN(S(C)(=O)=O)CC2)cc1	.	.	.	.	.	.
CC(Sc1ccc2c(c1)OCCO2)C(=O)Nc1ccc2c(c1)OCO2 (configuration not stated)	.	100.3	.	.	.	90.5
CCN(CC)C(=O)CSc1nnc(CCCCCNC(=O)OC(C)(C)C)o1	.	.	.	.	.	.
CCOc1ccc2nc(NC(=O)C3CCN(S(=O)(=O)c4cnc[nH]4)CC3)sc2c1	.	84	.	.	.	84
COC(=O)CN1C(=O)C2(C(C#N)=C(N)Oc3c2c(C)nn3-c2ccccc2)c2ccccc21 (configuration not stated)	/	/	.	/	.	/
